Laboratory results: the supplement of paper PMC6555819

Legend:
Experiment in all cases: PBM binding z-score (relative to random genomic background probes); higher = stronger binding; sequences stand for … in GC…GCGATTGACAGCGTAGAATGAAGG
[1] = test system: FXR:RXRa (NR concentration 270 nM, RXRa partner concentration 90 nM)
In short: (§1)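 Each nuclear receptor dimer, without ligand, was incubated for 1 h on custom Agilent 4×180K protein-binding microarrays. Binding was detected with antibodies against each partner (one per run), and scanned fluorescence was regression-normalized. The binding z-scores are referenced to random human genomic background probes.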

[2] = test system: LXRa:RXRa (NR concentration 270 nM, RXRa partner concentration 90 nM)
In short: as §1

[3] = test system: LXRa homodimer (NR concentration 270 nM)
In short: as §1

[4] = test system: LXRb:RXRa (NR concentration 270 nM, RXRa partner concentration 90 nM)
In short: as §1

[5] = test system: LXRb homodimer (NR concentration 270 nM)
In short: as §1

[6] = test system: PPARa:RXRa (NR concentration 270 nM, RXRa partner concentration 90 nM)
In short: as §1

[7] = test system: PPARg:RXRa (NR concentration 180 nM, RXRa partner concentration 90 nM)
In short: as §1

[8] = test system: PPARg:RXRa 270nM:90nM, anti-RXR (NR concentration 270 nM, RXRa partner concentration 90 nM)
In short: as §1

[9] = test system: PPARg:RXRa 30nM:10nM, anti-RXR (NR concentration 30 nM, RXRa partner concentration 10 nM)
In short: as §1

[10] = test system: PPARg:RXRa 90nM:30nM, anti-RXR (NR concentration 90 nM, RXRa partner concentration 30 nM)
In short: as §1

Sequence	PBM binding z-score [1]	PBM binding z-score [2]	PBM binding z-score [3]	PBM binding z-score [4]	PBM binding z-score [5]	PBM binding z-score [6]	PBM binding z-score [7]	PBM binding z-score [8]	PBM binding z-score [9]	PBM binding z-score [10]
TAGCCTAGGTCATTCGGGCCAGTATAGTGTCGGC	4.65	3.71	1.53	2.35	0.458	3.55	1.61	2.21	-0.0237	1.26
CGAACTAGGTCATCCAGGCCAGTGAATACATTGA	4.42	2.58	0.198	1.84	-0.0916	4.97	7.7	6.3	3.77	5.63
TCGAGTTGGTTAGGGGCATTCAGAATGGCGTCGA	0.222	0.121	-0.233	0.793	-0.112	0.575	-0.307	0.595	0.687	0.343
ACAGACAGGTGATAAAGGTAACTCAGGCTATCAT	-0.11	-0.0181	-0.44	0.128	-0.23	0.763	1.15	1.47	0.377	1.35
CCTCGGAAGACAGAAGGTCAGAGCTGTCCGCTTT	0.995	1.6	0.422	1.25	-0.462	1.69	-0.302	0.238	-0.803	-0.38
CCTACTGGGCCATGGTCATTGATCAGTCAAAGCA	0.0298	-0.313	-0.591	-0.226	-1.02	0.969	1.05	1.3	-0.281	0.872
CCTACTGAGCCACGAAAGGTCATTGATTCAGTGA	3.68	5.05	5.31	4.22	1.09	4.21	1.27	2.77	0.973	1.93
GCTGGTAGATCAAGGTTAAGAAAGACTAAGCTAA	0.17	0.885	-0.138	0.378	-0.528	1.12	0.134	1.18	-0.00579	1
ATATGTAGCTTACATCCGGGTCATTCAGGCTATG	1.18	1.36	0.618	1.73	0.372	2.39	0.959	0.733	0.448	0.268
AGAACGAGAGCACGCTGAGTTGATAGCAGAGTAG	-0.802	-0.854	-0.51	-0.91	-1.27	-0.425	0.523	-0.601	-0.701	-0.842
TCATATAGGGAAAAGGTGAAAGTCGGTGTGGTAA	1.4	1.47	0.577	1.64	0.109	4.56	7.27	7.61	6.66	8.2
CGTCAAAGTTCAAGGTAACTTAACAGAAAGCAGC	6.07	5.46	2.56	3.35	0.919	4.5	4.23	4.97	1.81	3.84
ATCTCGAGGTAACCAAGTTCAGTGAATGCCGAAC	0.65	1.14	0.25	0.608	-0.105	1.25	0.211	0.361	-0.167	0.304
CCTCGGAGGATAGAAGGTCAGAGCTGTCCGCTTT	1	1.57	0.218	1.21	-0.745	1.83	-0.0434	1.26	-0.528	0.571
CGTCCAAGGTCAAAGGCCAGTGAAGAGATGACGG	7.32	5.28	0.422	3.87	0.919	6.01	6.49	6.54	3.55	5.57
TCATATAGGTAAAAGGCGAAAGTCGGTGTGGTAA	0.336	0.537	0.094	0.746	-0.359	2.66	4.65	6.15	6.72	7.04
CCTACTGGGCCAAAGGTCATTAATTCCAATGCTC	4.33	4.53	3.47	4.65	0.938	6.19	12.5	10.3	12.4	12.4
ATCTCTAGGTAAGACTCTGTTCAGTGAAGAACGC	0.455	0.64	0.527	0.145	0.866	0.0687	0.000617	0.133	0.343	0.426
TCTATTAGTTGAAGGGCGACCGACGAGTCCGTTT	0.994	1.03	0.292	0.778	0.384	0.661	-0.000303	2.13	3.99	2.9
GGAACGAGGGCATTCGAGTTGATACCATGGCGAT	0.529	1.7	-0.438	0.458	-0.357	1.44	1.06	0.855	-0.156	0.405
ACTAGTTGGTCAGCTGAGGCCACACACAATTCGG	0.531	-0.313	-0.2	-0.129	-0.143	-0.0104	0.761	-0.157	-0.382	-0.207
CGTCCAAGGTCATAGGAGATCAGTGAAGACAGAT	6.93	5.5	1.32	3.92	0.511	5.4	4.74	4.9	2.45	3.71
ATATGTAGGTTAGCTGGGGTTATTCAGACTAGGC	1.74	3.29	0.848	2.56	1.44	3.94	4.22	3.82	1.45	2.9
AGAAGGAGGTTATTAAGATCAGGGAATTGCGGTC	1.12	1.36	0.522	1.46	0.654	2.01	1.01	1.31	0.314	0.827
ATCGAAAGGTCGAGGTAAGTATAGAGAAAGGGAA	3.98	3.46	0.361	2.66	0.336	4.29	2.72	3.32	1.2	2.24
